Giardia FBPA inh-1: blocks Giardia fructose-bisphosphate aldolase activity; 290,000 compounds, 0.71% hits; Potency, µM (series often up to 59.6 µM), without a hit: at the top dose activity, negative = inhibition, hits mostly inhibitors; purified Giardia FBPA; note: potency is the fitted concentration of half-maximal effect; % is set by controls: 0 for no effect and ±100 for the full control effect; nearly all actives have a fitted effect of over 55% in size
Target sequence (A8B2U2 whole entry, looked up): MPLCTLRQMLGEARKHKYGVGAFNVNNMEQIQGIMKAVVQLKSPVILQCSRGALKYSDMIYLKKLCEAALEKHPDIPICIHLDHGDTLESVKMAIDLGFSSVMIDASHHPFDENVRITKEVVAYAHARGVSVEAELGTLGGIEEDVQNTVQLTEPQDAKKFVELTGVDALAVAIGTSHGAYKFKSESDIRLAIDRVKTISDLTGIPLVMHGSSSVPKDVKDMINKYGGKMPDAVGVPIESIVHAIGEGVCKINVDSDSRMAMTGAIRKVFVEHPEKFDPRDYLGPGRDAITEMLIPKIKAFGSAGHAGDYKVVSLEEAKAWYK
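40 nM FBPA preincubated 10 min at RT with compound (up to 57.5 uM final), then substrate plus GAPDH/TPI/NAD/arsenate coupling and diaphorase/resazurin added. Fluorescence read after 20 min at RT, 525/598 nm.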
Pf growth 48h: inhibits P. falciparum growth in the first generation, 48 h; Potency, µM (top dose mostly 28.7 µM), inactives show at the highest dose activity change, negative = inhibition, usual class: inhibitors; 310,000 compounds, 5.9% hits; P. falciparum luciferase growth in erythrocytes, 48 h; AID 504832; note: potency is the fitted concentration of half-maximal effect; % is set by controls: 0 for no effect and ±100 for the full control effect
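In quantitative HTS format, infected erythrocytes bearing luciferase-reporter parasites were treated for a single generation at 37 C. Luminescence after adding detection reagent served as the growth measure.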
NS1 function inh: influenza NS1 inhibition. Potency, µM (titrated, usually from 46.1 µM), inactives show at the top dose activity, positive = more growth. 270,000 compounds, 0.4% hits; calls by dose curve; note: potency is the fitted concentration of half-maximal effect; actives are rising curves; nearly all actives have a fitted effect of over 50% in size
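OD600 was taken as the measure of yeast growth restored by compound in an NS1-expressing S. cerevisiae strain. Cells had been washed out of glucose medium and diluted 1:100 into galactose -URA medium, pH 6.0.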
CHX counter: counter-screen hit for Shiga toxin inhibitors, cycloheximide; cell reporter, cycloheximide protein synthesis inhibition counterscreen; max response, %; 300,000 compounds, 12% hits; AID 2314; in the data active = max response mostly above about 13%, no sharp cut-off; inactive = mostly below about 14%; note: read at 38.3 µM for the half of the compounds with a filed dose; 0% is about no effect
Pf growth 96h: P. falciparum growth inhibition at 96 hour, primary screen for plastid delayed-death inhibitors. P. falciparum luciferase reporter growth, 96 h. Potency, µM (doses to about 28.7 µM), inactives show at the top dose activity change, negative = inhibition, usual class: inhibitors. 320,000 compounds, 6.9% hits; note: potency is the fitted concentration of half-maximal effect; % is set by controls: 0 for no effect and ±100 for the full control effect
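Erythrocytes infected with luciferase-expressing P. falciparum were dispensed at 2% hematocrit and 0.05% parasitemia (final), then incubated with compounds 96 hours at 37 C in 5% CO2. Luminescence after detection reagent addition reported growth.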
Shiga toxin inh: Shiga toxin inhibition; Vero cells, Shiga toxin protein synthesis inhibition reporter; inhibition, % at 38.7 µM; 290,000 compounds, 9.2% hits; AID 2315; in the data active = inhibition mostly above about 28%, no sharp cut-off; inactive = mostly below about 43%; note: 0% is about no effect
Giardia growth: blocks growth of Giardia lamblia trophozoites; shares compounds with Giardia FBPA inh-1; Potency, µM (titrated, usually from 57.5 µM), for the others: at the top dose activity change, negative = inhibition, actives largely listed as inhibitors; 1,500 compounds, 5% hits; Giardia lamblia trophozoite growth inhibition; AID 2785;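 note: potency is the fitted concentration of half-maximal effect; trophozoites exposed to compound for 48 h at 37 °C; % is set by controls: 0 for no effect and ±100 for the full control effect; nearly all actives have a fitted effect of over 70% in size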
Mammalian tox: mammalian cytotoxicity of Giardia aldolase inhibitor hits; shares compounds with Giardia FBPA inh-1; mammalian cell viability counter-screen, qHTS; Potency, µM (titrated, usually from 57.5 µM), without a hit: at the top dose viability change, negative = toxicity, most hits filed as inhibitors; 1,500 compounds, 4% hits;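 note: Chinese hamster ovary cells used as mammalian cytotoxicity surrogate; viability measured as cellular ATP by luminescence; potency is the fitted concentration of half-maximal effect; compound exposure lasted 48 h before reading; % is set by controls: 0 for no effect and ±100 for the full control effect; nearly all actives have a fitted effect of over 60% in size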
Giardia FBPA inh-2: confirmation of Giardia fructose-bisphosphate aldolase inhibitors | purified Giardia aldolase enzyme activity, qHTS | Potency, µM (doses to about 57.5 µM), inactives show at the highest dose activity change, negative = inhibition, usual class: inhibitors | 1,500 compounds, 5% hits | shares compounds with Giardia FBPA inh-1 | AID 2787; note: potency is the fitted concentration of half-maximal effect; % is set by controls: 0 for no effect and ±100 for the full control effect; nearly all actives have a fitted effect of over 45% in size
Rabbit FBPA inh: selectivity test for Giardia aldolase inhibitors: rabbit aldolase | shares compounds with Giardia FBPA inh-1 | Rabbit muscle FBPA enzyme inhibition, selectivity counter-screen | Potency, µM (series often up to 57.5 µM), without a hit: at the top dose activity, negative = inhibition, actives largely listed as inhibitors | 1,500 compounds, 4% hits; note: potency is the fitted concentration of half-maximal effect; % is set by controls: 0 for no effect and ±100 for the full control effect; nearly all actives have a fitted effect of over 60% in size
Target sequence (P00883 whole entry, looked up): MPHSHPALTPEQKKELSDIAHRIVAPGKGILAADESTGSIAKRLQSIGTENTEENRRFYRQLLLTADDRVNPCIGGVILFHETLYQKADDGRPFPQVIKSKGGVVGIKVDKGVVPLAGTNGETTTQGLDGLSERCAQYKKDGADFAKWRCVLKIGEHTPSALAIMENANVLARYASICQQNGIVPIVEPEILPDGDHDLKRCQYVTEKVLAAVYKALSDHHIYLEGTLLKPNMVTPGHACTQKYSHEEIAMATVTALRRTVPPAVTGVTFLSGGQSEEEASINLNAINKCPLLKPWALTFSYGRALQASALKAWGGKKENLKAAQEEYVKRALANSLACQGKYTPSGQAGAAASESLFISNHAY
GAPDH counter: GAPDH inhibition flagged for Giardia aldolase hits | shares compounds with Giardia FBPA inh-1 | GAPDH coupling enzyme counterscreen, biochemical, qHTS | Potency, µM (titrated, usually from 57.5 µM), for the others: top-dose activity change, negative = inhibition, most hits filed as inhibitors | 1,500 compounds, 6% hits | AID 2795; note: potency is the fitted concentration of half-maximal effect; % is set by controls: 0 for no effect and ±100 for the full control effect; nearly all actives have a fitted effect of over 55% in size
* hit, by the source's call; ? = inconclusive; / = no result shown; ! = not active in a repeat; [ ] = dose if it differs, or a comment. Compounds with a hit are over-represented: about 21% of the library has one in this group of screens. Unless noted, calls come from the whole dose curve; as a rule, active = well fitted curve in the direction sought with a large enough effect; inconclusive = small, poorly fitted or top-dose-only effect, or another doubt; inactive = no such curve, though single readings can be large; an effect the other way counts as inactive or inconclusive.

SMILES | Giardia FBPA inh-1 | Pf growth 48h | NS1 function inh | CHX counter | Pf growth 96h | Shiga toxin inh | Giardia growth | Mammalian tox | Giardia FBPA inh-2 | Rabbit FBPA inh | GAPDH counter
Nn1cnnc1N/N=C/c1ccc(Cl)cc1Cl | -30% | 35% | -46% | 12* | -24% | 16 | -10%[38.3 µM] | ? | 5.8µM* | 8.2µM* | 9.2µM*
CCOc1ccc(CNc2ccc(N3CCCC3)cc2)cc1 | 0.5µM* | 1.9µM* | -10% | 17* | -28% | 33 | -14%[38.3 µM] | -11% | ? | ? | ?
CCOC(=O)C1CCCN(CC(=O)c2ccc(F)cc2)C1 (stereo unspecified) | 16µM* | 8% | -8% | -1 | 12% | 4 | 5% | 5% | 4% | 5% | 17%
O=C(/C=C/c1cccs1)NC1CCS(=O)(=O)C1 (stereo unspecified) | 0% | 18% | 2% | -2 | 27% | -10 | / | / | / | / | /
Cc1ccc(OCCCN2CCOCC2)cc1 | 20µM* | 39% | 4% | 20* | ? | 20* | ? | -10% | 10% | 3% | 7%
CC(=O)NC(=S)Nc1ccc(NC(=S)NC(=O)c2cccs2)cc1 | / | ? | -1% | -4 | 46% | -13 | / | / | / | / | /
CCOC(=O)C1CCCN(Cc2ccc(OCc3ccccc3)cc2)C1 (stereo unspecified) | 28µM* | -42% | 0% | 44* | ? | 99* | 1%[10.4 µM] | 21% | 12% | 8% | -7%
O=C(Nc1nccs1)c1ccc(F)c(S(=O)(=O)N2CCOCC2)c1 | -1% | 7% | 5% | -3 | -4% | 2 | / | / | / | / | /
COc1cc(OC)cc(C(=O)NC(=S)Nc2nnn(C)n2)c1 | 3.5µM* | 18% | -1% | -4 | -17% | 7 | -18%[38.3 µM] | -5% | 3% | 9% | 10%
Cc1cc(C)c(NC(=O)CN(C)C(=O)c2ccc(OCc3ccccc3)cc2)c(C)c1 | / | 64% | / | / | 75% | / | / | / | / | / | /
CN(C)S(=O)(=O)c1ccc(N2CCCC2)c(C(=O)Nc2ccc(C(N)=O)cc2)c1 | / | ? | / | / | -3% | / | / | / | / | / | /
C=CCn1cnc2c(c1=O)c1nc3ccccc3nc1n2/N=C/c1cccc(OC)c1OC | 4% | ? | ? | -3 | -10% | -20 | / | / | / | / | /
O=C(O)c1cc(Oc2ccc([N+](=O)[O-])cc2)cc(Oc2ccc([N+](=O)[O-])cc2)c1 | 20% | / | / | -7 | / | -8 | / | / | / | / | /
O=C(c1ccccc1)c1ccccc1N1C(=O)C=CC1=O | 16µM* | ? | -76% | 10 | -14% | 17 | -7%[10.4 µM] | 7% | -10% | -19% | -21%
Cc1cc(F)ccc1OC1C=CC(c2ccc3c(c2)OCO3)OC1CO (stereo unspecified) | -3%[12.9 µM] | / | / | / | / | / | / | / | / | / | /
Cc1ccc(/C=C2\SC(N3CCCC3)=NC2=O)cc1 | 4% | ? | -39% | 7 | 20% | 28 | / | / | / | / | /
Cc1ccc(N/C=C(\C#N)c2ccc(OCCCF)cc2)cc1 | 1% | -5% | 15% | 21 | / | 74 | / | / | / | / | /
CN1C(=O)/C(=C2\SC(=S)N(NC(=O)c3cccnc3)C2=O)c2ccccc21 | 7.1µM* | 9% | -32% | -2 | 2.9µM* | -2 | 11µM* | 7% | -3% | 6% | -4%
CC(=O)Nc1ccc(NC(=O)C/C(C)=N/NC(N)=S)cc1 | 16µM* | ? | / | -2 | 1.9µM* | 23 | -14% | 9% | -2% | 7% | 4%
O=[N+]([O-])c1ccccc1C1Nc2cccc3cccc(c23)N1 | ? | ? | 17% | 4 | ? | -17 | 10µM* | -19% | ? | -25% | ?
COc1cccc(NC(=O)CN(C)C(=O)c2ccc(S(=O)(=O)Nc3ccccc3F)cc2)c1 | / | ? | / | / | 2% | / | / | / | / | / | /
COCCOC(=O)N/C=C\c1nc2ccccc2c(=O)[nH]1 | -8% | 45% | -3% | -3 | -1% | 22 | / | / | / | / | /
Cn1c(=O)n(C)c2cc(S(=O)(=O)N3CCOCC3)ccc21 | -2% | -10% | -3%[9.22 µM] | -2 | / | -15 | / | / | / | / | /
CCOc1ccccc1NC(=O)c1cnc(NS(=O)(=O)c2ccccc2)nc1 | / | 3% | 2% | -3 | ? | -14 | / | / | / | / | /
Cc1ccc(CN2CCCC(C(=O)N3CCCC3)C2)cc1 (stereo unspecified) | 25µM* | 14% | -3% | -4 | 36% | 2 | -4%[10.4 µM] | 9% | 6% | 8% | 5%
SMILES | Giardia FBPA inh-1 | Pf growth 48h | NS1 function inh | CHX counter | Pf growth 96h | Shiga toxin inh | Giardia growth | Mammalian tox | Giardia FBPA inh-2 | Rabbit FBPA inh | GAPDH counter
CCOC(=O)c1c(-c2ccc(Cl)cc2)csc1NC(=O)CNCc1ccco1 | 16µM* | ? | 8% | -2 | ? | -6 | -3% | -26% | -8% | -3% | -2%
Cc1onc(-c2c(Cl)cccc2Cl)c1C(=O)NC(=S)N1CCOCC1 | 4µM* | ? | 2% | -2 | ? | -14 | -4%[38.3 µM] | ? | -6% | 5% | 3%
CCc1ccccc1NC(=O)c1cc(-c2ccco2)on1 | 0% | 30% | -31% | 6 | 20% | 32 | / | / | / | / | /
CC(=O)Nc1ccc2nc3c(=O)n(C)c(=O)n(C)c3nc2c1 | 18µM* | -2% | -2% | 2 | -15% | -3 | 13% | -22% | ? | ? | 40µM*
O=C(C1CCCN(Cc2ccccc2[N+](=O)[O-])C1)N1CCCC1 (stereo unspecified) | 28µM* | 9% | 1% | -3 | -2% | -15 | ? | 3% | 5% | 4% | -1%
COc1ccc(C2(C)NC(=O)N(CC(=O)NCc3ccccc3)C2=O)cc1OC (stereo unspecified) | -1% | -3% | 2% | -3 | 7% | -5 | / | / | / | / | /
S=c1[nH]nc(-c2cccs2)n1/N=C/c1cn(-c2ccccc2)nc1-c1cccs1 | 6% | 60% | 13% | 12 | 56% | 3 | / | / | / | / | /
CC(=O)Nc1cccc(/C(C)=N/NC(N)=S)c1 | 18µM* | 12% | / | 8 | 44% | -9 | 14% | -20% | 7% | 3% | 7%
COc1ccc2nc(S(=O)Cc3ncc(C)c(OC)c3C)[nH]c2c1 (stereo unspecified) | 16µM*! | 12µM* | -7% | 8 | 3.3µM* | 14 | ? | -20% | -17% | -10% | -9%

High-throughput results: PubChem BioAssay, National Center for Advancing Translational Sciences (NCATS)
